Among the data in PubChem BioAssay (Tox21) are Potency values, retold here.

Results filed as inconclusive are left out. Entries that show only a call come without a potency. Active and inactive are the calls of the source. The call rests on the fitted dose curve; in most records, active means well fitted cell-killing curve with a large enough effect in the repeat runs; inconclusive means weak or mixed curves, or effect the other way; inactive means flat fitted curve, though single readings scatter.

The nature of the test: qHTS RealTime-Glo MT Cell Viability Assay in HEK293 cells - 24 hour (AID 1224886). Further: top concentration of the series differs between compounds; nearly all actives have a fitted effect of over 50% in size. As to conditions: RealTime-Glo luminescence; series mostly up to 76.8 µM. An outline of the steps: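 Assay medium contained NanoLuc luciferase plus cell-permeant prosubstrate, added with HEK293 cells at 600 cells/well. After 5 h at 37 C/5% CO2 compounds were added; plates stayed at 37 C for 40 h with serial luminescence reads.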
(In general: In qHTS, concentration-response curves come from the screen itself.)
With `NC(CSCC(=O)O)C(=O)O` (stereo not given), the Potency entry was “inactive”.
In the case of `O=C(O)CNC(=O)c1ccc([N+](=O)[O-])cc1`, the Potency result was “inactive”.
As for `N=C(N)c1ccc(OCCCOc2ccc(C(=N)N)cc2)cc1`, the Potency entry was “inactive”.
Next, `CCCCCCCCCCCCCCCCC`: “inactive”; `CN(C)CCCNCCCN(C)C`: “inactive”; `COc1ccc2c(c1)c(CC(=O)OCC(=O)O)c(C)n2C(=O)c1ccc(Cl)cc1`: “inactive”.
Under `CCCCOCCOCCOCCCC` stands “inactive”.
Under `COC(C)(C)CCCC(C)CC=O` (stereo not given) stands “inactive”.
`CCCN1CCCC[C@H]1C(=O)Nc1c(C)cccc1C`: the Potency result is “inactive”.
Next, `O=C(O)CCCl`: “inactive”; `COc1nc(N)nc2c1ncn2[C@@H]1O[C@H](CO)[C@@H](O)[C@@H]1O`: “inactive”; `C1OCOCO1`: “inactive”.
Next, `Cc1cc2c(cc1S(N)(=O)=O)S(=O)(=O)CCC2`: “inactive”; `O=c1n(CCO)c(=O)n(CCO)c(=O)n1CCO`: “inactive”.
Under `CCCCCCCCCCCCN(CCCCCCCCCCCC)CCCCCCCCCCCC` stands “inactive”; under `CCS(=O)(=O)c1ccc(OC)c(C(=O)OC)c1`, “inactive”; under `N=C(N)c1ccccc1`, “inactive”.
With `CN1C(=O)N(C)C(O)C1O` (stereo not given), the Potency entry is “inactive”.
Under `CC(C)NC(=O)NC(C)C` stands “inactive”; under `Brc1c(NC2=NCCN2)ccc2nccnc12`, “inactive”.
Under `CN(C(=O)c1c(O)c2ccccc2n(C)c1=O)c1ccccc1` stands “inactive”; under `CC(C)NCCCC1(C(N)=O)c2ccccc2-c2ccccc21`, “inactive”.
As for `C=C(C)C(=O)OCCCCCCCC(C)C`, the Potency entry is “inactive”.
Under `CC(NC(CCc1ccccc1)C(=O)O)C(=O)N1C(=O)N(C)CC1C(=O)O` (stereo not given) stands “inactive”; under `CCOC(=O)[C@H](CCc1ccccc1)N[C@@H](C)C(=O)N1[C@H](C(=O)O)C[C@@H]2CCC[C@@H]21`, “inactive”.
Next, `O=Cc1cccc([N+](=O)[O-])c1`: “inactive”; `CC/C=C\CC/C=C/C(OCC)OCC`: “inactive”.
In the case of `CCCCCSCCCCC`, the Potency entry was “inactive”.
`CCOC(=O)CC(C)=O`: the Potency result was “inactive”.
On to `Cn1cc(S(C)=O)c(=O)c2ccc(F)cc21` (stereo not given), for which the Potency entry was “inactive”.
Consider `CC(C)CCCC(C)N` (stereo not given), for which the Potency result was “inactive”.
With `COC(=O)c1ccc(C)cc1C1=NC(C)(C(C)C)C(=O)N1` (stereo not given), the Potency result is “inactive”.
Next, `CC(C)(O)C(=O)c1ccccc1`: “inactive”; `N#Cc1ccc(C2CCCc3cncn32)cc1` (stereo not given): “inactive”; `C[C@@H]1CCN(C(=O)[C@H](CCCN=C(N)N)NS(=O)(=O)c2cccc3c2NC[C@H](C)C3)[C@@H](C(=O)O)C1`: “inactive”.
